# Data as given in PubChem BioAssay (Tox21).
# Inconclusive results are not listed. Unmarked numbers belong to inactive results. Calls of active or inactive are those of the source. Calls follow the shape of the full dose curve.
# Test: qHTS assay for small molecule disruptors of the mitochondrial membrane potential - cell viability (AID 720634);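 also: human HepG2 liver cancer cells; nearly all actives have a fitted effect of over 20% in size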
# Conditions: HepG2 viability, ATP luminescence (CellTiter-Glo), 1 h; series mostly up to 83.2 µM; activity change, negative = cytotoxicity: at the top concentration
# Procedure, shortened: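 Luminescence from CellTiter-Glo (ATP content) gave viability in HepG2 cells, read in the same wells as the MMP dye assay after 1 hr compound exposure at 37 C.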
# % is scaled to controls: 0 for no effect and ±100 for the full control effect.
Compound,"activity change, negative = cytotoxicity",outcome
CCCc1nn(C)c2c(=O)[nH]c(-c3cc(S(=O)(=O)N4CCN(C)CC4)ccc3OCC)nc12,15.2%,
CO[C@@]1(NC(=O)CSC[C@@H](N)C(=O)O)C(=O)N2C(C(=O)O)=C(CSc3nnnn3C)CS[C@@H]21,-2.22%,
CN(C)CCN(C)CCN(C)C,-3.48%,
Cc1ccc(C(=O)Nc2ccc(S(=O)(=O)O)c3cc(S(=O)(=O)O)cc(S(=O)(=O)O)c23)cc1NC(=O)c1cccc(NC(=O)Nc2cccc(C(=O)Nc3cc(C(=O)Nc4ccc(S(=O)(=O)O)c5cc(S(=O)(=O)O)cc(S(=O)(=O)O)c45)ccc3C)c2)c1,4.24%,
C=C(C)C(=O)OCCOCCOCCOCCOC(=O)C(=C)C,9.89%,
CC1=NS(=O)(=O)c2cc(Cl)ccc2N1,23.1%,
CC1(C)[C@@H]2CC[C@@]1(C)[C@H](O)C2,8.26%,
CCCC(C)C(=O)OCC (stereo unspecified),2.1%,
CCCCS(=O)(=O)N[C@@H](Cc1ccc(OCCCCC2CCNCC2)cc1)C(=O)O,5.58%,
c1coc(CNc2ncnc3nc[nH]c23)c1,-7.62%,
CC(C)CCCO,7.83%,
CC(=O)N1C[C@H](O)C[C@H]1C(=O)O,12.2%,
O=S(=O)(O)c1cccc2c(S(=O)(=O)O)cccc12,11.3%,
C=CN1CCCCCC1=O,15%,
CCCCCCCCCCCCSC,-5.98%,
C=CCOCC(O)CO (stereo unspecified),7.53%,
CC(=O)Oc1cccc(C)c1,17.3%,
CC1=CCC(O)(C(C)C)CC1 (stereo unspecified),-10.5%,
CCOC(=O)COC(=O)c1ccccc1C(=O)OCC,-6.2%,
CCCCCCC1CCC(=O)O1 (stereo unspecified),9.15% [at 95.3 µM],
CC[C@H]1OC(=O)[C@H](C)[C@@H](O[C@H]2C[C@@](C)(OC)[C@@H](O)[C@H](C)O2)[C@H](C)[C@@H](O[C@@H]2O[C@H](C)C[C@H](N(C)C)[C@H]2O)[C@](C)(OC)C[C@@H](C)C(=O)[C@H](C)[C@@H](O)[C@]1(C)O,,inactive
